# Reference: PubChem BioAssay AID624335 (National Center for Advancing Translational Sciences (NCATS), 2012)
# Activity calls are given as the source filed them. Calls follow the shape of the dose curve; as a rule, active = well fitted curve in the direction sought with a large enough effect; inactive = flat fitted curve, though single readings scatter.
# Assay: Quantitative high throughput screen for delayed death inhibitors of the malarial parasite plastid: Hit Validation with 3D7 at 96 hr using Flow Cytometry
# Details: P. falciparum 3D7 in erythrocytes, SYBR/MitoTracker flow cytometry
# Description: The goal of this screen is to discover new antimalarial compounds that act by inhibiting the development of the apicoplast organelle in the malarial parasite Plasmodium falciparum. Some antibiotics, such as azithromycin and tetracycline, are known to interfere with the apicoplast translational machinery, and have a potent antimalarial effect. […] We developed a cell-based quantitative high throughput screen that leverages this "delayed death" phenotype to enrich for compounds that target the apicoplast. To detect small molecules that cause the delayed death phenotype, erythrocytes infected with firefly luciferase-expressing parasites were incubated with compounds for either one or two generations, corresponding to 48 and 96 hours, respectively. Growth inhibition was detected by a decrease in luciferase activity. Compounds that inhibited parasite growth in the second generation at least five-fold more potently than in the first generation were defined as delayed death inducing. These compounds were selected for confirmatory screening using a flow cytometry based assay. This hit validation assay used the 3D7 cell line and measured at 96 hours. NIH Molecular Libraries Probe Production Network [MLPCN] NIH Chemical Genomics Center [NCGC] MLPCN Grant: R21 NS059500 Assay Provider: David Fidock and Eric Ekland, Columbia University
# Test compounds were diluted in 20 microliters of complete media (RPMI 1640 with 0.5% w/v Albumax (GIBCO), 24 mM sodium bicarbonate (Sigma) and 10 ug/mL gentamycin (Gibco)) in clear 384-well plates (Greiner). All liquid handling was conducted using a Bio Tek Precision 2000 pipetting system. Twenty microliters of infected erythrocytes, 0.2% parasitemia (for 48 hour time points) or 0.1% parasitemia (for 96 hour time points) were added to the compound dilutions (1% hematocrit, final concentration; 40 microliters, total culture volume). The assay plates were incubated for 48 hours, or 96 hours, at 37 masculine C in a humidified chamber (Billups- Rothenberg, Del Mar, CA, USA), gassed with 5%CO2/5%O2/ 90%N2. After two generations (96hours), 5 microliters of culture were harvested and transferred to a second 384 well plate for fluorescent staining. Samples were stained with 30 microliters of 2 x SYBR Green I (Invitrogen) and 150nM MitoTracker Deep Red (Invitrogen) diluted in 0.9% NaCl, 0.2% dextrose (Baxter) supplemented with 2.5% Fetal Calf Serum (Gibco) (saline/FCS). Mature erythrocytes lack nuclei and mitochondria, therefore only parasitized erythrocytes retain the SYBR Green I and MitoTracker Deep Red. After 30 minutes at 37 masculine C, the stained cells were diluted in an additional 60 microliters of saline/FCS. The samples were harvested directly from the 384 well plate using a Hypercyt High Capacity Flow Platform (Intellicyt) paired with a C6 Flow Cytometer (Accuri). The flow cytometry files were analyzed using FlowJo software (FlowJo).
row,SMILES,Potency
1,Cc1ccc(S(=O)(=O)Nc2ccc(C(=O)Nc3ccncc3)cc2)cc1,13.9 µM (active)
2,COc1cc(C(C)=O)ccc1OCC(O)CN1CCN(c2cc(C)cc(C)c2)CC1 (stereo not given),13.9 µM (active)
3,CO[C@@H]1[C@@H](OC2OC(C)C(OC3CC(C)(O)C(OC(=O)CC(C)C)C(C)O3)C(N(C)C)C2O)[C@@H](CC=O)C[C@@H](C)C(=O)/C=C\C2O[C@H]2C[C@@H](C)OC(=O)C[C@H]1OC(C)=O (stereo not given in full),0.178 µM (active)
4,COCCNC(=O)c1cccc(OC2CCN(Cc3cccc(SC)c3)CC2)c1,5.37 µM (active)
5,CCOC(=O)c1ccc2c(c1)n(CC)c(/C=C/N(C)c1ccccc1)[n+]2CC,0.209 µM (active)
6,COc1cccc(CN2CCN(c3nc4nonc4nc3N3CCCCC3)CC2=O)c1,1 µM (active)
7,COc1ccccc1N1CCN(CCC(=O)Nc2ccc(F)cc2)CC1,15.7 µM (active)
8,CCOc1ccc(C(=O)Nc2ccc(N3CCN(C)CC3)cc2)cc1,16.5 µM (active)
9,CC1=Nc2cc(C(=O)N3CCCC3)ccc2Sc2ccc(C)cc21,18 µM (active)
10,O=C(CNC(=O)C1CCCCC1)OC(C(=O)c1ccccc1)c1ccccc1 (stereo not given),31.7 µM (active)
11,Cc1ccc(CN2CCC(n3nccc3NC(=O)c3ccccc3C)CC2)o1,20.7 µM (active)
12,COc1ccc(NC(=S)N2CCC(Cc3ccccc3)CC2)cc1OC,26.6 µM (active)
13,Brc1cccc(OCCCCN2CCCCC2)c1,22.7 µM (active)
14,N#Cc1cccc(NC(=O)Cn2c3[n+](c4ccc(C(F)(F)F)cc42)CCCCC3)c1,0.96 µM (active)
15,CN(C)S(=O)(=O)c1cc(NC(=O)C2=COCCO2)ccc1Cl,15.9 µM (active)
16,COc1ccc2cc3cc(C(=O)Nc4ccc5c(c4)OCO5)oc3nc2c1,11.9 µM (active)
17,Clc1ccc(-c2c[n+](Cc3ccc(Cl)cc3Cl)c3n2CCCCC3)cc1,0.366 µM (active)
18,Cc1c(F)c(N2CCNC(C)C2)cc2c1c(=O)c(C(=O)O)cn2C1CC1 (stereo not given),0.651 µM (active)
19,CCc1nc(SCC(=O)Nc2ccc(N(C)C)cc2)n[nH]1,23.9 µM (active)
20,c1csc(CNc2ncnc3nc[nH]c23)c1,23.4 µM (active)

row,SMILES,Potency
1,CCCCN(CCCNC(=O)c1ccc(CS(=O)(=O)c2ccc(OC)cc2)o1)Cc1ccccc1,4.01 µM (active)
2,Cc1sc2nc[nH]c(=O)c2c1-c1ccc(Cl)cc1,13.8 µM (active)
3,CCCc1cc(=O)oc2cc(OC(C)C(=O)NCc3ccccn3)c(Cl)cc12 (stereo not given),3.22 µM (active)
4,CCN(CC)C(=O)COc1coc(CN2CCN(c3cccc(Cl)c3)CC2)cc1=O,17.2 µM (active)
5,CCOc1ccc(S(=O)(=O)Nc2cc(S(=O)(=O)N(CC)CC)ccc2N2CCCC2)cc1,6.38 µM (active)
6,O=C(Nc1ccccc1N1CCOCC1)c1cccc(S(=O)(=O)N2CCOCC2)c1,11 µM (active)
7,CCC(=O)OC1C(N(C)C)CC(C)O[C@H]1O[C@H]1[C@H](C)[C@@H](O[C@H]2CC(OC)[C@@H](O)C(C)O2)[C@H](C)C(=O)O[C@@H](CC)[C@](C)(O)[C@@H](O)[C@H](C)C(=O)[C@@H](C)C[C@]1(C)O (stereo not given in full),11.4 µM (active)
8,COc1ccc2c(ccc[n+]2CC(=O)c2ccccc2)c1,2.22 µM (active)
9,COc1ccc(C(=O)N2CCN(S(=O)(=O)c3ccc(C)cc3C)CC2)cc1OC,45.8 µM (active)
10,CCOc1ccc(NC(=O)C[n+]2ccc(N(C)C)cc2)cc1,0.135 µM (active)
11,CN(C)c1ccc(CN(C(=O)c2ccccc2Br)C2CCS(=O)(=O)C2)cc1 (stereo not given),18.2 µM (active)
12,Cc1ccc(-n2c(-c3ccc(Cl)cc3)c[n+]3c2CCC3)cc1,0.15 µM (active)
13,CC(C)C(=O)NCCSc1c[nH]c2ccccc12,16.6 µM (active)
14,O=C(c1ccc([N+](=O)[O-])cc1)n1nc(-c2ccccc2)nc1NCc1ccc(F)cc1,19.3 µM (active)
15,CCCCOc1ccc(N2C(N)=NC(N)=NC23CCCCC3)cc1,15.8 µM (active)
16,COc1ccc(CNC(=O)C2CCC(CNS(=O)(=O)c3cccc4cccnc34)CC2)cc1 (stereo not given),16.5 µM (active)
17,CCCc1c(CC)c(=N)c2ccccc2n1C,0.198 µM (active)
18,CCCCN(CCCNC(=O)C1CCN(C(=O)c2cc3sccc3n2C)CC1)Cc1ccccc1,0.617 µM (active)
19,COc1ccc(Nc2nnc(-c3ccc(C)cc3)c3ccccc23)cc1C(=O)N1CCCCC1,20 µM (active)
20,CC(=O)NC[C@@H]1CN(c2ccc(N3CCOCC3)c(F)c2)C(=O)O1,22.2 µM (active)
